According to PubChem BioAssay (NCATS):
Results filed as inconclusive are left out. Entries that show only a call come without a potency. Active and inactive are the calls of the source. The call rests on the fitted dose curve; in most records, active means well fitted inhibition curve with a large enough effect; inconclusive means small, poorly fitted or top-dose-only effect; inactive means flat fitted curve, though single readings scatter.

molecular target: Calcium and integrin-binding protein 1 (Homo sapiens) (UniProt Q99828); test: Primary qHTS for Identification of Calcium Integrin Binding Protein 1 (CIB1) Competitor (AID 1508620); details: CIB1-GST / FITC-alphaIIb peptide fluorescence polarization; series mostly up to 57.7 µM;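 further: GST tagged CIB1 binding a fluorescein labelled alphaIIb integrin peptide tracer; top concentration of the series differs between compounds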
Sequence (Q99828 whole entry, looked up): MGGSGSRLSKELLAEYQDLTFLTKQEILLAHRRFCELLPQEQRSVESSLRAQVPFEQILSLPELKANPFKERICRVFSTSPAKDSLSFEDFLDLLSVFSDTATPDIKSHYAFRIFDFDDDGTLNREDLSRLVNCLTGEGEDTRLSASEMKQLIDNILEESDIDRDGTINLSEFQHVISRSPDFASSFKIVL
In short: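 Fluorescence polarization competition: CIB1-GST (1 uM final) preincubated with compound 15 min at room temperature, then FITC-labeled alphaIIb peptide (100 nM final) added for another 15 min. Polarization read at Ex 480/Em 540.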

Row | Structure (SMILES) | Potency
1 | NC(=O)Nc1cc(-c2ccc(CN3CCOCC3)c(F)c2)sc1C(=O)N[C@H]1CCCNC1 | inactive
2 | CCC(C)(O)C(O)C(=O)OCc1ccc(O[C@@H]2O[C@H](CO)[C@@H](O)[C@H](O)[C@H]2O)c(OC)c1 (some centres undefined) | inactive
3 | CC(CO[C@@H]1O[C@H](COC(=O)/C=C/c2ccc(O)c(O)c2)[C@@H](O)[C@H](O)[C@H]1O)C1(O)COC(=O)C1 (some centres undefined) | inactive
4 | CO/N=C(/C(=O)N[C@@H]1C(=O)N2C(C(=O)O)=C(CSC(=O)c3ccco3)CS[C@H]12)c1csc(N)n1 | inactive
5 | C[C@@H]1O[C@@H](O[C@H]2[C@H](O[C@H]3[C@H](O[C@H]4CC[C@@]5(C=O)C(CC[C@]6(C)C5CC=C5C7CC(C)(C)C[C@@H](O)[C@]7(C)CC[C@]56C)C4(C)C)O[C@H](C(=O)O)[C@@H](O)[C@@H]3O)OC[C@@H](O)[C@@H]2O)[C@H](O)[C@H](O)[C@H]1O (some centres undefined) | inactive
6 | C[C@@H]1CC[C@]2(C(=O)O[C@@H]3O[C@H](CO)[C@@H](O)[C@H](O)[C@H]3O)CC[C@]3(C)C(=CCC4[C@@]5(C)C[C@@H](O)[C@H](O)C(C)(C)C5CC[C@]43C)C2[C@]1(C)O (some centres undefined) | inactive
7 | CC(=O)N[C@H]1CCN(c2ccc(C3=NOC(CN[S+](=O)([O-])C(C)C)C3)cc2F)C1 (some centres undefined) | inactive
8 | CC(=O)NC(C(=O)OC1CCC(C)(C)C2CC=C3C(=O)OCC3(O)C12C)C(C)C (centres undefined) | inactive
9 | CC(C)CC(=O)OC[C@H]1O[C@@](COC(=O)CC(C)C)(O[C@H]2O[C@H](CO)[C@@H](O)[C@H](O)[C@H]2O)[C@@H](OC(=O)CC(C)C)[C@@H]1OC(=O)CC(C)C | inactive
10 | COC(=O)C1=CO[C@@H](O[C@@H]2O[C@H](CO)[C@@H](O)[C@H](O)[C@H]2O)[C@@H]2[C@@H](C(=O)OC)[C@@H](O)C(O)[C@H]12 (some centres undefined) | inactive
11 | COC1=CC(=O)O[C@@H](CCc2ccccc2)[C@@H]1O | inactive
12 | COc1cc([C@H]2OC[C@]3(OC(C)=O)[C@@H](c4ccc(O[C@@H]5O[C@H](CO)[C@@H](O)[C@H](O)[C@H]5O)c(OC)c4)OC[C@H]23)ccc1O | inactive
13 | CC(C(=O)O)C1CCC2(C)C3C(=O)C=C4C(CCC(=O)C4(C)C)C3(C)CCC12C (centres undefined) | inactive
14 | COC(=O)C1=C[C@@H](O)[C@@H](O)[C@H](O[C@@H]2O[C@H](COC(=O)/C=C/c3ccccc3)[C@@H](O)[C@H](O)[C@H]2O)C1 | inactive
15 | CC(C)C(C#N)O[C@@H]1O[C@H](CO[C@@H]2OC[C@](O)(CO)[C@H]2O)[C@@H](O)[C@H](O)[C@H]1O (some centres undefined) | inactive
16 | C[C@@H]1C(=O)O[C@H]2[C@H]1CC[C@@]1(C)C(=O)C=C[C@](C)(O)[C@H]21 | inactive
17 | C=C1CC[C@H]2[C@@](C)(CCC(O)[C@@]2(C)CO)[C@@H]1C/C=C(/C(=O)O)C(O)CO (some centres undefined) | inactive
18 | CC1(CO)CC[C@]2(C(=O)O[C@@H]3O[C@H](CO)[C@@H](O)[C@H](O)[C@H]3O)CC[C@]3(C)C(=CCC4[C@@]5(C)CC[C@H](O[C@@H]6O[C@H](C(=O)O)[C@@H](O)[C@H](O)[C@H]6O)C(C)(C)C5CC[C@]43C)C2C1 (some centres undefined) | inactive
19 | CC1=CC(=O)CC(C)(C)C1(O)CCC(C)O (centres undefined) | inactive
20 | CC1(C)CC[C@]2(C(=O)O)CC[C@]3(C)C(=CCC4[C@@]5(C)C[C@H](O)[C@H](O[C@@H]6OC[C@H](O)[C@H](O)[C@H]6O)[C@@](C)(CO)C5CC[C@]43C)[C@@H]2C1 (some centres undefined) | inactive

Row | Structure (SMILES) | Potency
21 | COC1=Cc2c(nc3n(c2=O)C(C)C(=O)NC3(O)C(C)C)OC=C1 (centres undefined) | inactive
22 | CC(C)NC[C@H](O)COc1ccc(CCOCC2CC2)cc1 | inactive
23 | CC(C)(OC1OC(CO)C(O)C(O)C1O)C1CCC(O)(CO)C2CC(O)C(C)(O)C2C1 (centres undefined) | inactive
24 | OCCc1ccc(O[C@@H]2O[C@H](CO)[C@@H](O)[C@H](O)[C@H]2O)c(O)c1 | inactive
25 | C=C1CCC2C(C)(CO[C@@H]3O[C@H](CO)[C@@H](O)[C@H](O)[C@H]3O)C(O)CCC2(C)C1C(=O)CC1=CCOC1=O (some centres undefined) | inactive
26 | C=C1CCC2C(C)(C(=O)O)CC(O)CC2(C)C1CC/C(C)=C/C(=O)O (centres undefined) | inactive
27 | COc1c(C(CC(C)C)OC(C)=O)ccc(Oc2c(O)cc(C)cc2/C=C/C(C)=O)c1C(=O)O (centres undefined) | inactive
28 | CC(=O)OC[C@]1(O)[C@H]2[C@H](OC(=O)CC(C)C)OC=C(CO[C@@H]3O[C@H](CO)[C@@H](O)[C@H](O)[C@H]3O)[C@H]2C[C@@H]1O | inactive
29 | CO[C@@H]1CC[C@H](OC[C@]2(COC(=O)c3ccc(C)[nH]3)[C@H](OC(C)=O)CC[C@@]3(C)[C@@H]4CC=C(C)[C@@H](C5=C(O)C(=O)OC5O)[C@]4(C)CC[C@@H]32)O[C@H]1C (some centres undefined) | inactive
30 | CC1CCC2C(C(=O)O)=CC3CC(C)(C)CC132 (centres undefined) | inactive
31 | CC(=O)O[C@@H]1[C@H]2[C@@H](OC(=O)c3ccccc3)[C@@H](C)C[C@]2(O)[C@H](OC(C)=O)[C@@]2(C)[C@@H]3CC(C)(C)C(=O)[C@]3(OC(C)=O)C[C@@]12C | inactive
32 | CC1CCC2C(C)(C)CC(C)(CO)C2(O)C1C(=O)O (centres undefined) | inactive
33 | O=c1c2ccccc2nc2n1CCC2O (centres undefined) | inactive
34 | CC(=O)O[C@@H]1[C@@H](OC(=O)/C=C/c2ccccc2)[C@H](C)O[C@@H](O[C@H]2[C@@H]3C=CO[C@@H](O[C@@H]4O[C@H](CO)[C@@H](O)[C@H](O)[C@H]4O)[C@@H]3[C@@]3(CO)O[C@@H]23)[C@@H]1OC(C)=O | inactive
35 | CC(=O)N[C@H]1[C@H](O[C@H]2CC[C@@]3(C)C(CC[C@]4(C)C3CC=C3C5CC(C)(C)CC[C@]5(C(=O)O)[C@H](O[C@@H]5O[C@H](CO)[C@@H](O)[C@H](O)[C@H]5O)C[C@]34C)C2(C)C)O[C@H](CO[C@@H]2OC[C@H](O)[C@H](O)[C@H]2O[C@@H]2OC[C@@H](O)[C@H](O)[C@H]2O)[C@@H](O)[C@@H]1O (some centres undefined) | inactive
36 | COc1cc(/C=C/C(=O)OC2CC3CCC2(C)C3(C)C)ccc1O (centres undefined) | inactive
37 | CC(C)C1(O[C@@H]2O[C@H](CO)[C@@H](O)[C@H](O)[C@H]2O)CC=C(CO)CC1 (some centres undefined) | inactive
38 | COc1cc([C@@H]2Oc3c(OC)cc(CCCO)cc3[C@@H]2CO[C@@H]2O[C@H](CO)[C@@H](O)[C@H](O)[C@H]2O)ccc1O | inactive
39 | C=C/C=C/[C@@H]1OC[C@H](/C=C/C=C/C)[C@H]1O | inactive
